A selection follows.
aSyn 5UTR act – Activators via SNCA 5'UTR binding, MLPCN. alpha-synuclein 5'UTR reporter, activators screen. activity score, % (tested at 7.5 µM), hits read low. hit rate 7.1% among 300,000. AID 1814, 2009; in the data active means activity score below about -60%
Numbers stand for hits; . = inactive.

SMILES	aSyn 5UTR act
Cc1cc(C(=O)Cn2cnc3ccccc3c2=O)c(C)n1C1CC1	-109.3
O=C(COc1ccc2ccccc2c1Br)N1CCCC1	-90
NC(=O)c1ccccc1-c1nc(-c2ccccc2)no1	-82.2
Oc1ccc(Cl)cc1C1=NNC(c2ccc(Cl)cc2)C1 (stereo not given)	-90
COC(CN(C(=O)CCl)C(C(=O)NC1CCCCC1)c1ccccc1C)OC (stereo not given)	-71
COc1nc(-c2ccccc2)ccc1-c1noc(-c2ccccc2)n1	-94
CC1CCN(CCNC(=O)c2ccc3c(=O)n(Cc4ccc(Cl)cc4)c(=S)[nH]c3c2)CC1	.
COC(=O)c1ccc(COc2ccc(CNCc3ccc(Cl)cc3)cc2)cc1	-92
O=C(CC(=O)c1cc(Cl)ccc1O)c1ccccc1	-98.9
O=C(c1ccc(COc2ccc(Cl)cc2)cc1)N1CCCCC1	-85
COc1ccc2nc(SCC(=O)NC3CC3)c(C#N)cc2c1	-68
CC(=O)c1c(C)[nH]c(C(=O)Nc2cc(C)cc(C)c2)c1C	-78
Cc1ccc2oc(-c3ccco3)nc2c1	-137
COC(=O)c1sc(NC(=S)NC(=O)c2ccccc2Cl)nc1C	-146
COc1ccc(-c2cc3ccccc3s2)cc1[C@H]1[C@H]2C=CC[C@@H](C)[C@@H]2C(=O)N1Cc1ccccc1	-106.8
CC(C)Oc1cccc(C(=O)NC(=S)Nc2ccccc2)c1	-90
Cc1nc(C)c(-c2csc(Nc3ccccn3)n2)s1	-85
CCCC(NC(=O)CCl)c1ccccc1 (stereo not given)	-72
CCOc1ccc(-c2nc(CSCC(=O)N3CCN(c4cccc(OC)c4)CC3)c(C)o2)cc1	.
Cc1ccc(Cn2ccc(C3CC3)n2)cc1	-101
COC(=O)[C@@H](C)NC(=O)c1ccc2oc(CCc3ccccc3)nc2c1	-168.6
COC(=O)Cc1ccc(NC(=O)c2ccc(C(C)(C)C)cc2)cc1	.
COc1ccc(C2=NN(c3ccccc3)C(c3ccc(OC)c(OC)c3)C2)cc1 (stereo not given)	-76
COC(=O)c1sccc1NC(=O)c1ccc(OC)cc1OC	-98
Cc1nonc1OCCCNc1ccc([N+](=O)[O-])cc1Cl	-84
SMILES	aSyn 5UTR act
COc1ccc(NC(=O)Nc2nnc(-c3ccco3)s2)cc1	-108
O=C(Nc1ccc2c(c1)OCO2)NC1(C(F)(F)F)Oc2ccccc2O1	-96
Cc1cc(/C(N)=N/OC(=O)c2ccc(Cl)cc2)no1	-201
COCCCC1CCN(C(=O)c2cc(COc3cc(C)ccc3C)on2)CC1	-180
C/C(=N\Nc1ccc(C(=O)O)cc1)c1ccc(Cl)s1	-87
COc1ccc(Cc2nnc(NC(=O)c3ccco3)s2)cc1	-62
CCOC(=O)c1c(C)[nH]c(C(=O)OCC(=O)Nc2sccc2C(N)=O)c1C	-119
CCOc1ccccc1C(=O)N[C@H](C(=O)Nc1nc2c(s1)CCCC2)C(C)C	-87
COc1ccc2cc3c(N)c(C(=O)N4CCCC4)sc3nc2c1	-189
Cc1c(-c2nc(-c3ccc(C(F)(F)F)cc3)no2)n(C)oc1=O	-82
Cn1c(NC(=O)c2cccnc2)nc2ccccc21	-101.3
Cc1nnc(SCC(=O)Nc2nc(-c3ccccc3)cs2)n1N	-81
COc1cc(C2Nc3cc(Cl)c(S(N)(=O)=O)cc3S(=O)(=O)N2)ccc1OCc1ccccc1 (stereo not given)	-147.0
Cc1ccc(C(=O)CSc2ncnc3ccccc23)o1	-121
O=C(Nc1ccc(C(=O)c2ccccc2)cc1)c1ccccc1	-189
O=C(CSc1nnc(-c2ccc(O)cc2)o1)Nc1ccc2c(c1)OCCO2	-83
Cc1ccc(CN=C(N)Nc2nc(C)cc(C)n2)cc1	.
Cc1ccc(/C=N/N=C/c2ccc(C)cc2)cc1	-110
COc1ccc(COC(=O)N/N=C/c2cccs2)cc1	-66
COc1ccc(N=Cc2oc3ccc4ccccc4c3c2O)cc1	-223
Cc1cc(C2=NNC(=NC3CC3)SC2)c(C)n1-c1ccccc1F	.
COc1ccc(OCc2cc(C(=O)N(C)Cc3cc(C4CC4)n[nH]3)no2)c(Cl)c1	-189.0
COc1ccc(Cl)cc1NC(=O)C1COc2ccccc2O1 (stereo not given)	-65.1
Clc1cccc2sc(N3CCCCC3)nc12	-109
CC(=O)c1ccc(NC(=O)c2cccs2)cc1	-88
SMILES	aSyn 5UTR act
Cc1c(Cl)cccc1NC(=O)c1cc(-c2ccco2)on1	-108
O=C(CSC(=S)N1CCSCC1)c1ccc(Cl)cc1	-151.8
Cn1c2ccccc2c(=O)c2cc(C#Cc3ccc(N)cc3)ccc21	-89.1
O=C(OCC(=O)c1c[nH]c2ccccc12)C1=COCCO1	-143
CCOc1ccc(-c2cc(C(=O)N3CCN(C)CC3)c3ccccc3n2)cc1	-136
O=C(CSc1nc2ccccc2[nH]1)c1ccco1	-127
O=C(Nc1ccccc1)C1=C[C@@H](c2ccc(C(F)(F)F)cc2)C[C@@H](OCCCCO)O1	-95
O=C(Nc1ccc(Cl)c(Cl)c1)OCc1cccnc1	-73
O=C1/C(=N\S(=O)(=O)c2cccs2)C([n+]2ccc(CCCc3ccccc3)cc2)=C([O-])c2ccccc21	.
Cc1ocnc1C(=O)Nc1ccc(Cl)cc1	-166.9
C=CCN1/C(=C2/SC(=S)N(C)C2=O)Sc2ccccc21	-65
CCC1CCC(C(=O)NC(C(=O)Nc2ccc3c(c2)OCCO3)C(C)C)CC1 (stereo not given)	-84
O=C1/C(=C/c2ccco2)CCC1C1CCCC1 (stereo not given)	-66
Cc1cccc(NC(=O)c2cc(-c3ccc(C)c(C)c3O)n[nH]2)c1	-210.5
Cc1ccc(C2C=NN(c3ccccc3)C2=O)cc1 (stereo not given)	-64.4
COc1ccc(CNC(=O)C2COc3ccccc3O2)c(OC)c1 (stereo not given)	-75.5
Cc1ccc(-c2ccc(/C=N/O)o2)cc1[N+](=O)[O-]	-66.1
O=C1/C(=C/c2ccccn2)SC(=S)N1CCc1ccccc1	-159.0
CC(=O)Nc1ccc(SCC(=O)c2cc(C)n(Cc3cccs3)c2C)cc1	.
Clc1ccc(-c2nc3ccccc3[nH]2)cn1	-63
Cc1cc(C(=O)N/N=C/c2cc(Br)cc(Br)c2OC(=O)c2ccccc2)n[nH]1	.
COCc1cc(=O)n2[nH]c(-c3ccc(C)cc3)cc2n1	-128
Cc1cccc(-c2noc(Cc3ccc(Cl)cc3)n2)c1	-98.2
Cc1ccc(-n2nc3ccc(NC(=S)NC(=O)/C=C/c4ccco4)cc3n2)cc1	-95.8
O=C(NCC1CCCO1)c1sc2cc(Cl)ccc2c1Cl (stereo not given)	-123.9
SMILES	aSyn 5UTR act
CNc1nnc(-c2cccc(N(C)C)c2)s1	-94
O=C(c1ccccc1Br)N1CCCC(c2nc(-c3cccs3)no2)C1 (stereo not given)	-63
CC(C)(C)Nc1nc(N2CCCC2)nc(N2CCCC2)n1	.
COCCn1c(-c2ccccc2)cnc1N	-83
O=C(CCC(=O)c1ccc[nH]1)c1ccc(Cl)cc1	-116
COc1cccc(/C=N/n2c(N)nc3ccccc32)c1OC	-154
CC(=O)c1ccc2c(c1)Cc1cc(C(C)=O)ccc1-2	-125
COC(=O)CCCNC(=O)c1ccc2oc(CCCc3ccccc3)nc2c1	-62.1
CCOC(=O)c1ccc(NC(=O)C2CCCO2)cc1 (stereo not given)	-99
COCCCNC(=S)N/N=C/c1ccc(N(C)C)cc1Cl	-107.2
O=C(NC1=NCCS1)c1ccc(Br)s1	-171
O=[N+]([O-])c1ccc(O)c(C=Nc2ccc3c(c2)OCCO3)c1	-62
COc1ccc2cc(-c3csc(-c4cccnc4)n3)ccc2c1	-250.9
CNC(=O)c1cc2c(cn1)[nH]c1ccccc12	-98
